# Only a selection was taken, and hits are over-represented in it overall.
# Pf Dd2 inh: inhibitors of Plasmodium falciparum Dd2 growth; P. falciparum Dd2 growth, SYBR Green, 72 h; Potency, µM (doses to about 28.9 µM), inactives show top-dose activity, negative = inhibition, most hits filed as inhibitors; 120,000 tested, 4.3% active; active means well fitted inhibition curve with a large enough effect;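 further: plate controls were DMSO vehicle for no effect and reference drug for full effect; nearly all actives have a fitted effect of over 65% in size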
#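 Readout: SYBR Green fluorescence, 485 nm excitation, 535 nm emission, after ~16 h lysis at 37C. Before that, Dd2-infected red cells (2.5% hematocrit) grew 72 h with compound, 29 uM top final concentration.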
# An asterisk follows results filed as active; i = inactive; [ ] = remark or other dose. Potency means the concentration at half of the fitted maximal effect.
SMILES,Pf Dd2 inh
CCCn1cc(S(=O)(=O)c2ccc(C)c(C)c2)c(=O)c2cc(F)c(N3CCC(C)CC3)cc21,-10%
Cc1ccc(C2CCN(C(=O)Nc3ccc(Cl)cc3)C2)cc1 (stereo not given),i
COCCN1C(=O)c2ccccc2C(C(=O)Nc2nc3ccccc3[nH]2)C12CCCCC2 (stereo not given),1.8µM*
O=C(CN1C(=O)NC2(CCCCC2)C1=O)Nc1cc(F)ccc1F,40%
COc1cc(NC(=O)Cn2c(-c3ccc(Cl)cc3)nc(C)cc2=O)cc(OC)c1OC,i
CC(C)(C)C1CCc2nc(NC(=O)Cc3ccccc3)sc2C1 (stereo not given),11µM*
COc1ccccc1OCCNC(=O)C1CCCN(c2cn[nH]c(=O)c2)C1 (stereo not given),3%
CCCNC(=O)c1c(OCC2CC2)cc(=O)n2c1CCOCC2,-1%
Cn1ccnc1-c1ccc(N2CC[C@@]3(O)CCN(S(C)(=O)=O)C[C@H]3C2)nn1,-8%
COC1C(=O)N(C2CCN(C(=O)CCc3c[nH]c4ccccc34)CC2)C12CCOCC2 (stereo not given),-11%
CC(C)(C)CC(=O)N1CCC(O)(c2csc(CN3CCc4ccccc4C3)n2)CC1,-26%[44.1 µM]
COc1ccc(CN2CCC3(CC2)C(=NC2CCCCC2)NC(=O)N3c2cccnc2)cc1,6%
COc1ccc(NC(=O)N2CCC3(CC2)CC(OC)CCO3)cc1 (stereo not given),11%
O=C(C1CC(=O)N(c2n[nH]c3cccc(F)c23)C1)N1CCC(Cc2ccccc2)CC1 (stereo not given),-21%
CN(C)CCNC(=O)c1cccc2c1CCN2C(=O)Nc1ccccc1,-18%
CCn1ccc(C(=O)NC2CCCN(c3cc(-c4ccc(OC)cc4)[nH]n3)C2)n1 (stereo not given),-2%
COc1ccc(-c2ccc3onc(C)c3n2)cc1OC,11%[44.1 µM]
Cn1cc(CN2CCOC[C@H](Oc3ccccc3)C2)cn1,-25%[44.1 µM]
CCOc1ccc2c(c1)c(=O)c(S(=O)(=O)c1ccc(CC)cc1)cn2CC,-11%
NCCc1ccc(CN2C[C@@H]3CC[C@H](C2)N(Cc2ccccc2)C3)cc1,11µM*
CN1CC(=O)N(C2CCCNC2)Cc2c(NCCCN3CCCCC3)ncnc21 (stereo not given),8%
CNc1nccc(N2CCC(CC(=O)NCCCN(C)C)CC2)n1,i
CCn1c(=O)n(CC)c2cc(N3CCCCC3)c(NC(=O)Nc3cc(C)cc(C)c3)cc21,10µM*
CCOc1ccc(-c2nc(C3CC(=O)N(c4ccc(Cl)cc4)C3)no2)cc1OCC (stereo not given),2%
CC(C)Cc1nc(NC(=O)C[C@H]2NC(=O)c3ccccc3NC2=O)n[nH]1,-6%
SMILES,Pf Dd2 inh
CC1CCCCN1CCCNC(=O)Cn1ncc2c3ccccc3n(C)c2c1=O (stereo not given),i
COc1ccc(CCNC(=O)c2cc[nH]c2C2CCCN(C(C)=O)C2)c(OC)c1 (stereo not given),-14%
Cc1cc(NC(=O)Nc2csc3c2CCCC3)ccc1Br,13µM*
Cn1c(SCC(=O)Nc2nc3ccccc3s2)ncc(C(=O)Nc2ccccc2)c1=O,22%
O=C1Cc2cc(S(=O)(=O)Nc3cccc(C(F)(F)F)c3)cc3c2N1CCC3,i
COc1ccc(CNC(=O)Cn2c(N3CCc4ccccc4C3)nc(C)cc2=O)cc1,8.9µM*
CC(C)NC(=O)C1COC2(CCN(C(=O)c3ccc(F)cc3F)CC2)N1C(=O)c1ccccc1 (stereo not given),1%
CCOc1ccccc1NC(=O)N1c2ccccc2CC1c1noc(C(C)C)n1 (stereo not given),i
Cc1ccccc1NC(=O)N1CCC(CCNC(=O)C2(c3ccccc3)CC2)CC1,-14%
COc1cccc(OCc2nc3ccccc3n2CCOc2ccccc2)c1,-1%
CCCCn1cc(S(=O)(=O)c2ccc(OC)cc2)c(=O)c2cc(CC)ccc21,-21%
CC(=O)Nc1cccc(-c2cnc3n[nH]c(-c4sccc4C)c3n2)c1,i
COc1ccc(NC(=O)N2CCn3nnc(CCC(=O)NC4CC4)c3C2)cc1,-21%
COc1ccc(-c2ccc3c(N)c(C(=O)Nc4cc(F)ccc4C)sc3n2)cc1,22%
Cc1cc(C)c(-c2n[nH]c3c2C(c2ccccc2F)N(Cc2ccco2)C3=O)c(O)c1 (stereo not given),4µM*
COc1ccc(CNC(=O)CN2C(=O)NC3(CCCCC3)C2=O)cc1,-25%
CNC(=O)CCn1ncc2cc(OCc3ccccc3-c3ccc(OC)cc3C)ccc21,5.6µM*
COc1cccc(CNC(=O)Cn2c(=O)oc3cc(S(=O)(=O)N4CCC(C)CC4)ccc32)c1,-5%
O=C(c1ccc(Cl)cc1)N1CC2(CCN(Cc3cccnc3)C2)Cc2ccccc21 (stereo not given),8.9µM*
CN(CC(O)COc1cccc(CNCCOc2ccccc2)c1)C1CCCCC1 (stereo not given),4.5µM*
O=C(NCCc1noc(C2CC2)n1)c1ccoc1,35%
CCc1cccc(NC(=O)CN2C=C(C(=O)OC)C(C)=NS2(=O)=O)c1,62%
Cn1ncc2c(C(=O)N3CCOCC3)cc(-c3ccc(Cl)nc3)nc21,-5%
CN1C(=O)c2[nH]nc(-c3ccc(F)cc3)c2C1c1cccc(O)c1 (stereo not given),-5%
Cc1ccc(CSc2nnc(-n3c(=O)c(C#N)cc4c(=O)n5cc(C)ccc5nc43)s2)cc1,32%
SMILES,Pf Dd2 inh
CNC(=O)[C@@H]1C[C@H](Oc2cccnc2)CN1C(=O)c1nccc2ccccc12,4%
Cc1ccc([S+](=O)([O-])c2nnn3c2nc(NCc2ccncc2)c2ccccc23)cc1,7%
CC(NC(=O)C1CCN(C(=O)c2ncn3c2COC(c2ccc(Cl)cc2)C3)CC1)c1ccccc1 (stereo not given),-16%
O=C(Nc1cccc(F)c1)N1Cc2[nH]cnc2C[C@H]1c1nc(-c2ccc(C(F)(F)F)cc2)no1,i
O=C1C(O)C2(CCCCC2)N1C1CCNCC1 (stereo not given),10%
O=C(Nc1ccccc1)N1CCCC1c1nnc2n1CCNC2 (stereo not given),6%
CC(C)C1=NOC2(CCN(Cc3ccc(F)cc3)CC2)C1,i
COc1ccc(NC(=O)c2c(OC)cc(=O)n3c2CCCC3)cc1OC,i
COc1ccc(N2C(=O)CSC23C(=O)N(Cc2ccccc2F)c2ccccc23)cc1Cl (stereo not given),i
O=C(CCC1CCCC1)NC1CCN(C(=O)N2CC3CC(C2)[C@H]2CCCC(=O)N2C3)CC1 (stereo not given in full),i
COCCNC(=O)[C@H]1C[C@H](Oc2cccnc2)CN1C(=O)NCC(C)C,20%
O=C(CSc1nccn1Cc1ccco1)Nc1cc(C(F)(F)F)ccc1Cl,i
O=C(c1ccoc1)N1CCC(Nc2cccn3ncnc23)CC1,-18%
CC(C)CCNC(=O)Cn1cc(S(=O)(=O)Cc2ccc(F)cc2)c2ccccc21,51%
COCC1CN(C2CCC2)CC12CCN(C(=O)c1cccc(C)c1)CC2 (stereo not given),8.9µM*
CN(C)c1cccc(C(=O)N2CCC3(CC2)NC(=O)N(c2cccc(Cl)c2)N3)c1,-11%
COC1C(=O)N(C2CCN(C(=O)C3CC3)CC2)C12CCOCC2 (stereo not given),18%

# Screens deposited in PubChem by National Center for Advancing Translational Sciences (NCATS).
